The source of these data is publication PMC7862700, “An all-to-all approach to the identification of sequence-specific readers for epigenetic DNA modifications on cytosine”.

Test in all cases: DAPPL (digital affinity profiling via proximity ligation, sequencing); 10 mM Tris-HCl pH 7.5, 50 mM NaCl, 1 mM DTT, 4% glycerol, room temperature, 30 min; GST-TFs on glutathione beads, 16-mer random dsDNA library, 0.1% formaldehyde crosslink after washing; high values mean tight binding
Holding throughout (conditions): protein: recombinant; tags: N-terminal GST; dsDNA, one strand shown

Test [1] has as its target T1, ERF (Homo sapiens, UniProt P50548 1-548).
T1 sequence: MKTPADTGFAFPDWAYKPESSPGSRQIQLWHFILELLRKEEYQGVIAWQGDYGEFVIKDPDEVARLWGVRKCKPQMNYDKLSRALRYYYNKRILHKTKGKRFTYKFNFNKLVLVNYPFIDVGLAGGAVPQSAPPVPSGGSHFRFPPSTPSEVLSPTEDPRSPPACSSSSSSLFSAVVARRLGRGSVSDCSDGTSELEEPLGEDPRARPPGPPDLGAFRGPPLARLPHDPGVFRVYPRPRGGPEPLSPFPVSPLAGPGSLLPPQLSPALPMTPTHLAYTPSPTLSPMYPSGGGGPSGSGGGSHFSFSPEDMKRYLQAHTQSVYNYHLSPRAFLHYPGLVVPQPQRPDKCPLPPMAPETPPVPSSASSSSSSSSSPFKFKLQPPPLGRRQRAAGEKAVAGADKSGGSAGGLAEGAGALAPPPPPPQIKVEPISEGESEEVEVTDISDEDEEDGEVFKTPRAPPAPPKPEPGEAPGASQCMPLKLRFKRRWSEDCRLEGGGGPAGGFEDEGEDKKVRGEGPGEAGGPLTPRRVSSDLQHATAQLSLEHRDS
Put shortly: (§1)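 Beads coated with glutathione captured GST-fused human transcription factors that had been expressed in yeast, and the factors were then given DNA barcodes and pooled with a tag-only sample. The pools were incubated with 200 nmole of a random double-stranded 16-mer DNA library in Tris/NaCl/DTT/glycerol buffer for 30 min at room temperature, washed, crosslinked with 0.1% formaldehyde and proximity-ligated with BsaI/T4 ligase at 37 °C for 1 h. PCR amplification and Illumina NextSeq500 sequencing came last. Binding signal is each hexamer's read frequency for a factor divided by its frequency for the tag-only sample.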

Test [2] has as its target T2, ETV3L (Homo sapiens, UniProt Q6ZN32 1-361).
T2 sequence: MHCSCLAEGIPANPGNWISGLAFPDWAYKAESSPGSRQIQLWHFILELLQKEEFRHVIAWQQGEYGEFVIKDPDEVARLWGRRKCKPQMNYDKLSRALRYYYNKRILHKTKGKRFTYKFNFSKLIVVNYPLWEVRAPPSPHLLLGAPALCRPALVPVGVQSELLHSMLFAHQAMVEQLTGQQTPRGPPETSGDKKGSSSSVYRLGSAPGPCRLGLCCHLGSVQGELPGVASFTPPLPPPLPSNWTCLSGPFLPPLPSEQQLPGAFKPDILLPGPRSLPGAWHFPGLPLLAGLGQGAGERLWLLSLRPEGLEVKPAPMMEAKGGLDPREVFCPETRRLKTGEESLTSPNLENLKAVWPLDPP
Put shortly:
as §1

The target in test [3] is T3, ETS2 (Homo sapiens, UniProt P15036 1-469).
T3 sequence: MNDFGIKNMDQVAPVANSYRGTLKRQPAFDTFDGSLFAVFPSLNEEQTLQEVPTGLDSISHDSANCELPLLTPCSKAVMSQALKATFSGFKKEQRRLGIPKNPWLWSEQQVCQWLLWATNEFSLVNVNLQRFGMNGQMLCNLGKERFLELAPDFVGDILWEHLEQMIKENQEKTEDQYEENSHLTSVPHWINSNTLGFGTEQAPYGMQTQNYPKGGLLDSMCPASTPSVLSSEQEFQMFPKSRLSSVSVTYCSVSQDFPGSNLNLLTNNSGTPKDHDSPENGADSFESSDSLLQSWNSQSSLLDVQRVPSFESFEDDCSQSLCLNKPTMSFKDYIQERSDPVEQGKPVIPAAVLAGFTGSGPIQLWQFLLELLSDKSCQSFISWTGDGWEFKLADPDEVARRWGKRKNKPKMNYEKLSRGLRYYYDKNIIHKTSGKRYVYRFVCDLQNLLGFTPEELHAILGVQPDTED
Put shortly: as §1

In test [4] the target is T4, SPDEF (Homo sapiens, UniProt O95238 1-335).
T4 sequence: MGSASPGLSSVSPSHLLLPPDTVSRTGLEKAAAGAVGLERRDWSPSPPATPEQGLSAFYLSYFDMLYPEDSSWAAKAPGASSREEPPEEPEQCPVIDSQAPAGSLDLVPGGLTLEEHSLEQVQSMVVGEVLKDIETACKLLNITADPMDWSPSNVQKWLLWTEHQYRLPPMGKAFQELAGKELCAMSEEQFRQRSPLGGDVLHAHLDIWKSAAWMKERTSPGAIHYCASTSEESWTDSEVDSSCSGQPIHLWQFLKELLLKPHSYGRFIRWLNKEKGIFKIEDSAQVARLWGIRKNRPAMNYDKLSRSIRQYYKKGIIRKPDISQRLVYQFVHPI
In a few lines:
as §1

The target of test [5] is T5, ETV7 (Homo sapiens, UniProt Q9Y603 1-341).
T5 sequence: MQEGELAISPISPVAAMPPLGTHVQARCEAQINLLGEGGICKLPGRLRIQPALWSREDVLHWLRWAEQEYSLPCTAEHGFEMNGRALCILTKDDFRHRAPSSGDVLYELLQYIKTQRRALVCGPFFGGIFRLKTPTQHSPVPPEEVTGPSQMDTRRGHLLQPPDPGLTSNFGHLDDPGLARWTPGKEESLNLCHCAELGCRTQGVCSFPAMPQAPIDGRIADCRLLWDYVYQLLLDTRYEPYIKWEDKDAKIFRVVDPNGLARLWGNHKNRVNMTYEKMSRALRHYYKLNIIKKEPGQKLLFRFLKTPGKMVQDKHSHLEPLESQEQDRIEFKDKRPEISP
In a few lines:
as §1

Test [6] has as its target T6, ELF5 (Homo sapiens, UniProt Q9UKW6-2 1-255).
T6 sequence: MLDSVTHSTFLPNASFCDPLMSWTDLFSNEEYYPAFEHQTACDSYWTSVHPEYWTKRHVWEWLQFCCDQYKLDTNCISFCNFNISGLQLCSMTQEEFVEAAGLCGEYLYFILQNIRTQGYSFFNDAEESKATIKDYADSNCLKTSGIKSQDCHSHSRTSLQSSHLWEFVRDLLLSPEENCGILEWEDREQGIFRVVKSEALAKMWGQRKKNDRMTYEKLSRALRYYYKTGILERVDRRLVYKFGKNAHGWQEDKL
Put shortly:
as §1

For test [7], the target named is T7, ETV3 (Homo sapiens, UniProt P41162-2 1-143).
T7 sequence: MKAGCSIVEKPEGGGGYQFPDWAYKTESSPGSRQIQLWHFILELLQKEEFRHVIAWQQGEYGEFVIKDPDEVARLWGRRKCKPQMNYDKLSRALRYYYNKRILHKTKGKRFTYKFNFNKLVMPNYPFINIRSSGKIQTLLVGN
In a few lines:
as §1

The target of test [8] is ETV6 (Homo sapiens, UniProt P41212 1-452). Put shortly: as §1
Chain of ETV6 (P41212 whole entry): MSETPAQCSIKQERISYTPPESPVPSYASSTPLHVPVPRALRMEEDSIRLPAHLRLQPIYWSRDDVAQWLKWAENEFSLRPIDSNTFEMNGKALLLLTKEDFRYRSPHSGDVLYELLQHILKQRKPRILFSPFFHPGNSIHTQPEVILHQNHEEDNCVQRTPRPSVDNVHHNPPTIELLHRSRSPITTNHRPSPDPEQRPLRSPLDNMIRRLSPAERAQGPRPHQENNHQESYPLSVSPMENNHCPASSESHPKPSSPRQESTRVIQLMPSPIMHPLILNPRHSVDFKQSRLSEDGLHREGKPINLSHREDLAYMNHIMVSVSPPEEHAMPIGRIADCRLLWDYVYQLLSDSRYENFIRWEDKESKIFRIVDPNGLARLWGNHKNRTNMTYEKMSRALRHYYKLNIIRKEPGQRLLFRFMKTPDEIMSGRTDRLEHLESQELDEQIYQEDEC

GCTTTT: the binding signal in test [1] was 1.16 fold enrichment (6-mer frequency, TF over GST control); in test [2], 1.12 fold enrichment (6-mer frequency, TF over GST control); in test [3], 1.17 fold enrichment (6-mer frequency, TF over GST control); in test [4], 1.09 fold enrichment (6-mer frequency, TF over GST control); in test [5], 1.21 fold enrichment (6-mer frequency, TF over GST control); in test [6], 1.06 fold enrichment (6-mer frequency, TF over GST control). Besides, the binding signal was 1.15 fold enrichment (6-mer frequency, TF over GST control) in test [7] and 1.22 fold enrichment (6-mer frequency, TF over GST control) in test [8].
In the case of TGTCAC, the binding signal in test [1] is 1.13 fold enrichment (6-mer frequency, TF over GST control); in test [2], 1.21 fold enrichment (6-mer frequency, TF over GST control); in test [3], 1.26 fold enrichment (6-mer frequency, TF over GST control); in test [4], 1.09 fold enrichment (6-mer frequency, TF over GST control); in test [5], 1.29 fold enrichment (6-mer frequency, TF over GST control); in test [6] it was 1.11 fold enrichment (6-mer frequency, TF over GST control). Also, the binding signal is 1.08 fold enrichment (6-mer frequency, TF over GST control) in test [7] and 1.1 fold enrichment (6-mer frequency, TF over GST control) in test [8].
Regarding TGCATA, the binding signal in test [1] was 1.09 fold enrichment (6-mer frequency, TF over GST control); in test [2] it was 1.23 fold enrichment (6-mer frequency, TF over GST control); in test [3], 1.17 fold enrichment (6-mer frequency, TF over GST control); in test [4], 1.18 fold enrichment (6-mer frequency, TF over GST control); in test [5], 1.23 fold enrichment (6-mer frequency, TF over GST control); in test [6] it was 1.06 fold enrichment (6-mer frequency, TF over GST control). Further, the binding signal in test [7] is 1.11 fold enrichment (6-mer frequency, TF over GST control); in test [8] it was 1.05 fold enrichment (6-mer frequency, TF over GST control).
AAGCTT: the binding signal in test [1] is 1.29 fold enrichment (6-mer frequency, TF over GST control); in test [2] it was 1.31 fold enrichment (6-mer frequency, TF over GST control); in test [3] it was 1.19 fold enrichment (6-mer frequency, TF over GST control); in test [4], 1.14 fold enrichment (6-mer frequency, TF over GST control); in test [5], 1.38 fold enrichment (6-mer frequency, TF over GST control); in test [6], 1.31 fold enrichment (6-mer frequency, TF over GST control). Besides, the binding signal is 1.2 fold enrichment (6-mer frequency, TF over GST control) in test [7] and 1.3 fold enrichment (6-mer frequency, TF over GST control) in test [8].
TACTTA: the binding signal was 1.29 fold enrichment (6-mer frequency, TF over GST control) in test [1]; 1.2 fold enrichment (6-mer frequency, TF over GST control) in test [2]; 1.25 fold enrichment (6-mer frequency, TF over GST control) in test [3]; 1.14 fold enrichment (6-mer frequency, TF over GST control) in test [4]; 1.21 fold enrichment (6-mer frequency, TF over GST control) in test [5]; 1.14 fold enrichment (6-mer frequency, TF over GST control) in test [6]. Further, the binding signal in test [7] was 1.17 fold enrichment (6-mer frequency, TF over GST control); in test [8], 1.28 fold enrichment (6-mer frequency, TF over GST control).
ACCCCG: the binding signal was 1.26 fold enrichment (6-mer frequency, TF over GST control) in test [1]; 1.33 fold enrichment (6-mer frequency, TF over GST control) in test [2]; 1.25 fold enrichment (6-mer frequency, TF over GST control) in test [3]; 1.15 fold enrichment (6-mer frequency, TF over GST control) in test [4]; 1.02 fold enrichment (6-mer frequency, TF over GST control) in test [5]; 1.21 fold enrichment (6-mer frequency, TF over GST control) in test [6]. The binding signal was 1.11 fold enrichment (6-mer frequency, TF over GST control) in test [7] and 1.16 fold enrichment (6-mer frequency, TF over GST control) in test [8].
As for CGTAAC, the binding signal was 1.09 fold enrichment (6-mer frequency, TF over GST control) in test [1]; 1.08 fold enrichment (6-mer frequency, TF over GST control) in test [2]; 1.15 fold enrichment (6-mer frequency, TF over GST control) in test [3]; 1.17 fold enrichment (6-mer frequency, TF over GST control) in test [4]; 1.07 fold enrichment (6-mer frequency, TF over GST control) in test [5]; 1.12 fold enrichment (6-mer frequency, TF over GST control) in test [6]. Further, the binding signal in test [7] was 1.16 fold enrichment (6-mer frequency, TF over GST control); in test [8] it was 1.06 fold enrichment (6-mer frequency, TF over GST control).
